Measurements: PubChem BioAssay AID1508600 (Functional Genomics Laboratory (NCATS/FGL), 2020)
About 3,700 (7%) of roughly 53,000 sequences were called active.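 Rule for the calls: active = gene knockdowns whose robust z-score for IL-1 alpha signal is at least 2 or at most -2, so actives lie on both sides; inactive = the rest.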 The full list was thinned out, with actives kept by preference.

Test: Components of the Cytosolic LPS Sensing Pathway: Gene Identification via Genome-wide siRNA Screen;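 note: robust z of the log signal after scaling to non-targeting control siRNA wells of the plate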
Details: RAW264.7 macrophages, IL-1a HTRF, actives lie on both sides, screened at 100 nM (by protocol), cells primed 5 h with Pam3CSK4 first
Method in brief: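 Mouse macrophage line RAW264.7 is transfected with siRNA (100 nM final), grown 48h, primed with TLR ligand Pam3CSK4 5 h and given intracellular LipidA 24 h. IL-1a in supernatant is read by HTRF and viability by luminescence.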

Row | Sequence | z-score
1 | GACCACUUCCUUCUAUGCCTT against Slc35c1 | -2.07 (active)
2 | GGUAGGACUAACAAUAAAATT against Gpr4 | -0.0158 (inactive)
3 | GCAGUUGAAUAUCAGACUGTT against Obox5 | -0.973 (inactive)
4 | GGAACUCCUCAAACGAAGGTT against Bmp3 | 0.553 (inactive)
5 | GACCAGAAAUUUAAGUGCUTT against Dnajc30 | 1.5 (inactive)
6 | GGAACUAAAUCUUCCAUCCTT against Chit1 | -1.02 (inactive)
7 | GGACAGCUUCCGAAACUAUTT against Miox | 0.349 (inactive)
8 | GGAUAAUGGAGCAAAUUGCTT against Slc22a1 | -0.522 (inactive)
9 | GGAAGUGGAACAGGACGUATT against Caps2 | -1.17 (inactive)
10 | GGUGGUUAUGAUCUAUGAUTT against Dazap1 | -1.43 (inactive)
11 | GGGACCUACAUUACAAUUUTT against Suz12 | 1.06 (inactive)
12 | CCAUGACAAUGAAUAUCCUTT against Ms4a19 | -1.24 (inactive)
13 | GCGCUUCCAAUAACAAAAATT against 1700123L14Rik | -2.19 (active)
14 | CGGUAUUUCAUCCUGGAUATT against Plekha1 | 0.403 (inactive)
15 | CCUGUACAUUGUGUAAUGUTT against Pcdh8 | 0.0925 (inactive)
16 | GGAUGAAGGAAUCCAUGCATT against Pcdhga6 | -0.133 (inactive)
17 | GGAAGUACAAACUACUAGUTT against Mcmbp | -0.393 (inactive)
18 | GAGCCAAGUACCAUCUAUATT against Olfr389 | 2.28 (active)
19 | GCACUGAAGCCUAGCUGUUTT against BC051142 | 1.41 (inactive)
20 | CGGGUGAGUGGAAAAACCATT against Atg9b | -0.282 (inactive)
21 | GCUGAAGGAUCCCAUUAGATT against Cbx2 | -1.68 (inactive)
22 | GGAACAAGAACAAGUUGAGTT against Spa17 | 0.389 (inactive)

Row | Sequence | z-score
23 | GGGAGAUCAUGAUAGCAGCTT against Cox5b | -0.828 (inactive)
24 | GCAAGUCCAUUCUUUUUCATT against Tmprss11g | -0.643 (inactive)
25 | GGAGGAAGAGAUUUUAAACTT against Rps8 | 0.158 (inactive)
26 | GGAUUCAGGCUGGAAAAUATT against Clrn1 | -1.04 (inactive)
27 | GGCCUCCAAUAAAGCUCAGTT against Ttc28 | -2.07 (active)
28 | GGGCAAACCGGAAAAACAGTT against Ccdc71 | -2.06 (active)
29 | GACCUUGGUUAUUCUACAGTT against Olfr1087 | -1.14 (inactive)
30 | CCAUAUGAGAAGAUGACACTT against Pdcl2 | -1.39 (inactive)
31 | GGAGAGGUCAGAUAGAAAUTT against Zbtb41 | -2.29 (active)
32 | GGCCUAUCUUGUUUAUUUGTT against Tgtp1 | -0.316 (inactive)
33 | GCAGAGGCUCUCCUUAUAGTT against Ccser2 | 0.747 (inactive)
34 | GCCCAGCUCAAAUCUCCAUTT against Defb41 | 1.05 (inactive)
35 | GGCAGAUUCAGAAUUGUCUTT against Il17a | -2.58 (active)
36 | GGCUUCAAGGACUUUACAATT against Mefv | 1.62 (inactive)
37 | GGGUGUGUUUUUAUGUGUUTT against Lcp2 | 2.57 (active)
38 | GGAAUUUGGUGCAGUGUCCTT against Utp15 | -1.39 (inactive)
39 | CCACAAGCUAAUACAUGCUTT against Ubac1 | -1.37 (inactive)
40 | GGUCAGGUUGAGGACAUAATT against Vwa1 | 1.28 (inactive)
41 | GGUGCCAGAUGUCAAGAAATT against Rpn2 | -0.685 (inactive)
42 | GGUCUGUGACGAGAAGCUATT against Rab4a | -1.43 (inactive)
43 | GGAAGGACAACACUGCACCTT against Cd40 | 2.44 (active)
44 | GCACAGCUUUUUGGAUCUGTT against Zfyve26 | -0.75 (inactive)

Row | Sequence | z-score
45 | GGUGAGUAUAUUCAAGUUATT against Ndor1 | 4.36 (active)
46 | GUAAAAUGUUCACUAAAGCTT against Olfr1248 | -1.14 (inactive)
47 | GGCGACAUAUUUUUCAAACTT against Fmn1 | -0.506 (inactive)
48 | GGGCAGGAAAAAAAAUUCATT against Vps13b | 1.68 (inactive)
49 | GGUAGACCUUUUGUCACGGTT against Cers2 | -0.0497 (inactive)
50 | GGGAGAGAGUUGGCUCUGATT against Prg3 | -0.184 (inactive)
51 | GCUAUUGAGUUAUCGUUGCTT against Stam2 | 0.715 (inactive)
52 | GCAUAGAGGACUACAACGATT against Optc | 0.329 (inactive)
53 | GGUGACAGAGAUUUUCGAATT against Tbc1d22a | 0.931 (inactive)
54 | GGAUUUGCCUUAAAAAAUCTT against Dock4 | -0.0352 (inactive)
55 | GCAUUGGCAGACCCGAGUUTT against Pir | 0.238 (inactive)
56 | GGCCUUGAAUGAGCAUCAUTT against Krr1 | 0.548 (inactive)
57 | GGAGUUGACCACACUGCUUTT against Smtn | -1.09 (inactive)
58 | GCCAGAAGACUGUAUACCATT against Rp9 | -0.0396 (inactive)
59 | AAUAGACUGGUACUCUCUGTT against Olfr476 | 1.08 (inactive)
60 | GCUUCGACAAAAGAAGAUGTT against Ccdc174 | -0.373 (inactive)
61 | CCCUUGCUAGUCCUUCUAUTT against Bora | -0.65 (inactive)
62 | GGAAGUAAAGGGAUUUAACTT against Ankrd46 | 2.19 (active)
63 | GGGCAUAGACAGUACCAGUTT against Clec2m | -2.04 (active)
64 | CGAGCUGAACAGAAUGAUATT against Krt85 | 0.265 (inactive)
65 | GGAAAACUUUCAAAGAGAUTT against Mc4r | 0.24 (inactive)
66 | GGUGGACAAGAUGAUGGAATT against Gps2 | 1.92 (inactive)

Row | Sequence | z-score
67 | GGAGGCCAAGCAGAAAGAGTT against Kars | 0.184 (inactive)
68 | GGUGACAUUUGAAAAUGUCTT against Slc25a12 | 0.411 (inactive)
69 | GGAGUUUUUAUUCAAGGAATT against Slc35b3 | -1.07 (inactive)
70 | GGAAUGAGGGUAAUGAAUATT against Plin3 | -1.74 (inactive)
71 | GGUACCUCUUCUCCUAAAGTT against Vps16 | 0.106 (inactive)
72 | GGCCUAUCUUCUUUACAUATT against Ctbs | 0.348 (inactive)
73 | GGCCUUGUACUUACACAAGTT against Rspo1 | 0.398 (inactive)
74 | GCUAAGUUAAGCUUAAUACTT against Rbl1 | 3.33 (active)
75 | GGCAGUUCAAAAGACCACATT against Zcchc7 | 2.38 (active)
76 | CCAUACCAAUGAAUGCCUCTT against Fas | -1.4 (inactive)
77 | CGAUGAACACACGUCUUAUTT against Dtl | 2.05 (active)
78 | GGCCUUAAAGAAACACAAGTT against Hnrnph2 | 2.3 (active)
79 | GGAGAAGUAAUGACAAAUUTT against Foxp4 | -1.47 (inactive)
80 | GGUAGGGACCUAUCCUUGGTT against Cramp1l | -0.518 (inactive)
81 | GUGGACAUCCUCUCUGUCATT against Tmem54 | -2.23 (active)
82 | GGAUGAAGACAGUCAAAUGTT against Lypd3 | 0.261 (inactive)
83 | CCAUAUUUUACCCAAAAGCTT against Prune1 | -1.04 (inactive)
84 | GGAAGGCCCUAGAAAGGACTT against Gm5094 | 0.209 (inactive)
85 | GCGGCAACAUUCAAAGUGGTT against Itgb2l | -1.94 (inactive)
86 | CGAUUUUACCAACCGCUGCTT against Chtf18 | 0.702 (inactive)
87 | GGCUGUGUUGUCGAUUUCCTT against Nkain3 | 0.351 (inactive)
88 | GGCAGGACAUUCUCAAAUCTT against Praf2 | 2.51 (active)

Row | Sequence | z-score
89 | GGAAAAGCUCAAUGUCCUCTT against Tex13b | -0.141 (inactive)
90 | GGCAACUGUUUCUGCUCCGTT against Ap4e1 | -0.746 (inactive)
91 | CCACUAUGGCGACCAGAUUTT against Mfap2 | 0.0375 (inactive)
92 | CCCAUGACUAUCCAAACAATT against Kcnmb2 | -1.52 (inactive)
93 | GCCAGCGACCUUUAGUACATT against Cmtm1 | 2.08 (active)
94 | GGGACCAAGAAGGAUAACUTT against Flrt1 | 1.4 (inactive)
95 | GGAGUCCUCUAAUGUAAAUTT against Elovl4 | 0.0471 (inactive)
96 | GCCUAUCAGUAUCAUAGUUTT against Dnajc10 | 0.905 (inactive)
97 | GCUGUACCACAACUAGUCATT against Cdc7 | 0.977 (inactive)
98 | GGAGAUCAAAGAAUCUUGGTT against Arhgap45 | -4.45 (active)
99 | CCUGACAGUAGUUACUAUUTT against Olfr1154 | -0.945 (inactive)
100 | GGGCAUGUGAAGAUGUGCGTT against Map2k3 | -0.272 (inactive)
101 | GGCAGACGGUAAUAAACAUTT against Ralgapb | -1.08 (inactive)
102 | GGUUUUCCCUCCAGAUGAGTT against Mtch1 | -0.336 (inactive)
103 | CCAUAUGUGCUCACCUUUATT against Marveld2 | -0.641 (inactive)
104 | CCAAGUACCCUGAGAGUUUTT against Pnpla6 | 1.46 (inactive)
105 | GGAUAUUGGUGGCACUUUATT against Med6 | -0.315 (inactive)
106 | GGACUUAACUAGUUGACAATT against Pclaf | -1.06 (inactive)
107 | GCUCCAAAUUAAAUUUUGCTT against Irf9 | 0.768 (inactive)
